# Data taken from PMC7862700, “An all-to-all approach to the identification of sequence-specific readers for epigenetic DNA modifications on cytosine”.
# Legend:
# Experiment in all cases: DAPPL (digital affinity profiling via proximity ligation, sequencing); 10 mM Tris-HCl pH 7.5, 50 mM NaCl, 1 mM DTT, 4% glycerol, room temperature, 30 min; GST-TFs on glutathione beads, 16-mer random dsDNA library, 0.1% formaldehyde crosslink after washing; high values mean tight binding
# FEV = target: T1, FEV (Homo sapiens, UniProt Q99581 1-238); conditions: protein: recombinant; tags: N-terminal GST; dsDNA, one strand shown
# T1 sequence: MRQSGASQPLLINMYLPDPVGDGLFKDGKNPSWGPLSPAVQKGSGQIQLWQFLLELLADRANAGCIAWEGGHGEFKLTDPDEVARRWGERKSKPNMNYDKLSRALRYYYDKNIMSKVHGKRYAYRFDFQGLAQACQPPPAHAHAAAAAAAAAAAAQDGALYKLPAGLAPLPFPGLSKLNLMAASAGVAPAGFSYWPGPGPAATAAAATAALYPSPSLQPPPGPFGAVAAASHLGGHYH
# How it was run: (§1)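 Pools of DNA-barcoded human transcription factors, expressed in yeast as GST fusions on glutathione beads and combined with a tag-only sample, were incubated with 200 nmole of a 16-mer random double-stranded DNA library. Incubation took 30 min at room temperature in Tris/NaCl/DTT/glycerol buffer and was followed by washing, 0.1% formaldehyde crosslinking, proximity ligation (BsaI/T4 ligase, 1 h, 37 °C), PCR amplification and sequencing on an Illumina NextSeq500. Binding signal is the ratio of a hexamer's read frequency for a factor to its frequency for the tag-only sample.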
# ETV5 = ETV5 (Homo sapiens, UniProt P41161 1-510); conditions: protein: recombinant; tags: N-terminal GST; dsDNA, one strand shown
# How it was run: as §1
# HSF1 = HSF1 (Homo sapiens, UniProt Q00613 1-529); conditions: protein: recombinant; tags: N-terminal GST; chain copies: 3; dsDNA, one strand shown
# How it was run: as §1
# SPIC = target: T2, SPIC (Homo sapiens, UniProt Q8N5J4 1-248); conditions: protein: recombinant; tags: N-terminal GST; dsDNA, one strand shown
# T2 sequence: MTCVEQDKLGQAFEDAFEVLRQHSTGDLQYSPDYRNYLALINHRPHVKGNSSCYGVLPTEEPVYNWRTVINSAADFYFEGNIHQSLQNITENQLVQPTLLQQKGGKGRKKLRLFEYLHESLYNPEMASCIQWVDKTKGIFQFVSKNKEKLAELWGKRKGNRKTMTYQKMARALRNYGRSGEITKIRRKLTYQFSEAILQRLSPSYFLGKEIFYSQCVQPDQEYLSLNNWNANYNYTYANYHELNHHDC
# How it was run: as §1
# ELF4 = ELF4 (Homo sapiens, UniProt Q99607 1-663); conditions: protein: recombinant; tags: N-terminal GST; dsDNA, one strand shown
# How it was run: as §1
# ELK4 = target: T3, ELK4 (Homo sapiens, UniProt P28324-2 1-405); conditions: protein: recombinant; tags: N-terminal GST; dsDNA, one strand shown
# T3 sequence: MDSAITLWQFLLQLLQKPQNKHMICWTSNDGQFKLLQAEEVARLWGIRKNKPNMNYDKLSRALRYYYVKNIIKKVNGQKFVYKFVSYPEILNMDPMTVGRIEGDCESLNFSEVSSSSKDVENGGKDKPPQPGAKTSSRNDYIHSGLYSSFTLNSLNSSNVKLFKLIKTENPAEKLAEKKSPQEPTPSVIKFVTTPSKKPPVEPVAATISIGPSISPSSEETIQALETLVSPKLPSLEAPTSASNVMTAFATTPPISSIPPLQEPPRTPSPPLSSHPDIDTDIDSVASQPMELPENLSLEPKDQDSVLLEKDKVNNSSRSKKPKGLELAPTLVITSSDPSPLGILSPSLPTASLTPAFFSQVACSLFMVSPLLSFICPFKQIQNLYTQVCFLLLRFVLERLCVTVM
# How it was run: as §1
# ETV2 = target: T4, ETV2 (Homo sapiens, UniProt O00321 1-342); conditions: protein: recombinant; tags: N-terminal GST; dsDNA, one strand shown
# T4 sequence: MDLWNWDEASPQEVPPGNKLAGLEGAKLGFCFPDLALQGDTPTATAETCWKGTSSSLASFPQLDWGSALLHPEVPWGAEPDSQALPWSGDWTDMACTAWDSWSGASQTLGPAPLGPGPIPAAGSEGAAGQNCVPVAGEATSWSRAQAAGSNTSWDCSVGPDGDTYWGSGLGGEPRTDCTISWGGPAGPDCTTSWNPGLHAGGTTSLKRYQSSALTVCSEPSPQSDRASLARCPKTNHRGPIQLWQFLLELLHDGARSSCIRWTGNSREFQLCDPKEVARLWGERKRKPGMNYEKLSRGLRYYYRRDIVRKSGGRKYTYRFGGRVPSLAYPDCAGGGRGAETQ
# How it was run: as §1
# ELF3 = target: T5, ELF3 (Homo sapiens, UniProt P78545 1-371); conditions: protein: recombinant; tags: N-terminal GST; dsDNA, one strand shown
# T5 sequence: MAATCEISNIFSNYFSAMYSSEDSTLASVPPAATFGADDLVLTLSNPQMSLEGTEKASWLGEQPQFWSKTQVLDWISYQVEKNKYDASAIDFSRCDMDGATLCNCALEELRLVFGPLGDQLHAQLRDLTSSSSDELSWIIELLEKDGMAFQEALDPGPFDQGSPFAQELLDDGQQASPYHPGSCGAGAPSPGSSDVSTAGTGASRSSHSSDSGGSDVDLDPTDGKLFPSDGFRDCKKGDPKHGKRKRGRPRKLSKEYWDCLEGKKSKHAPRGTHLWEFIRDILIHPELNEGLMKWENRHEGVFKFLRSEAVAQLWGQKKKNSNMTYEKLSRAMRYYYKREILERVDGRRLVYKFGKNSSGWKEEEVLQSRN
# How it was run: as §1
# CRX = CRX (Homo sapiens, UniProt O43186 1-299); conditions: protein: recombinant; tags: N-terminal GST; dsDNA, one strand shown
# How it was run: as §1
# ETV1 = ETV1 (Homo sapiens, UniProt P50549 1-477); conditions: protein: recombinant; tags: N-terminal GST; dsDNA, one strand shown
# How it was run: as §1
# ERF = target: T6, ERF (Homo sapiens, UniProt P50548 1-548); conditions: protein: recombinant; tags: N-terminal GST; dsDNA, one strand shown
# T6 sequence: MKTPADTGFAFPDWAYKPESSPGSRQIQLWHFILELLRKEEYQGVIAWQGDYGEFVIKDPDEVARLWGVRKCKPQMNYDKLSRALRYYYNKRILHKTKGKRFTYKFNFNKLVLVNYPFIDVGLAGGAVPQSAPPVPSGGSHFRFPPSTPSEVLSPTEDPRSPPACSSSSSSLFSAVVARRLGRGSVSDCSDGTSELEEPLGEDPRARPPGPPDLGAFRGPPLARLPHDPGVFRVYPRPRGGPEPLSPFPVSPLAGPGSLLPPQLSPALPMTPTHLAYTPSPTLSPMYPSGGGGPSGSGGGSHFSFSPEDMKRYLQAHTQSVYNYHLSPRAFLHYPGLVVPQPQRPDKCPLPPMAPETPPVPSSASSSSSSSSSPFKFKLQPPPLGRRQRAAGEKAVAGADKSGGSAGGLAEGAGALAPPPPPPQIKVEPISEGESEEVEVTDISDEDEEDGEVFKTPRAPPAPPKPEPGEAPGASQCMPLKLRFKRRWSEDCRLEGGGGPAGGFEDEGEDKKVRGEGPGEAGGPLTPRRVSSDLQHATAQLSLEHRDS
# How it was run: as §1
# ETV3L = target: T7, ETV3L (Homo sapiens, UniProt Q6ZN32 1-361); conditions: protein: recombinant; tags: N-terminal GST; dsDNA, one strand shown
# T7 sequence: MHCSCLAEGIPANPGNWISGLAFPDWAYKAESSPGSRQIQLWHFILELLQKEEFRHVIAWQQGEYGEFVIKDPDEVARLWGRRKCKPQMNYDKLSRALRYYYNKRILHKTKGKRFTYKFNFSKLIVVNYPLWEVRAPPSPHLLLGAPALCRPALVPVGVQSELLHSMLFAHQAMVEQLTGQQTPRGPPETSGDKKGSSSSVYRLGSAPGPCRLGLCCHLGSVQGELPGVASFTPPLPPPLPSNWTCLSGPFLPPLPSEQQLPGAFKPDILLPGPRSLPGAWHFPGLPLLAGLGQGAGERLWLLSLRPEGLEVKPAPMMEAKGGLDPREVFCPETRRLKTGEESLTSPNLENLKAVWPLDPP
# How it was run: as §1
# ETS2 = target: T8, ETS2 (Homo sapiens, UniProt P15036 1-469); conditions: protein: recombinant; tags: N-terminal GST; dsDNA, one strand shown
# T8 sequence: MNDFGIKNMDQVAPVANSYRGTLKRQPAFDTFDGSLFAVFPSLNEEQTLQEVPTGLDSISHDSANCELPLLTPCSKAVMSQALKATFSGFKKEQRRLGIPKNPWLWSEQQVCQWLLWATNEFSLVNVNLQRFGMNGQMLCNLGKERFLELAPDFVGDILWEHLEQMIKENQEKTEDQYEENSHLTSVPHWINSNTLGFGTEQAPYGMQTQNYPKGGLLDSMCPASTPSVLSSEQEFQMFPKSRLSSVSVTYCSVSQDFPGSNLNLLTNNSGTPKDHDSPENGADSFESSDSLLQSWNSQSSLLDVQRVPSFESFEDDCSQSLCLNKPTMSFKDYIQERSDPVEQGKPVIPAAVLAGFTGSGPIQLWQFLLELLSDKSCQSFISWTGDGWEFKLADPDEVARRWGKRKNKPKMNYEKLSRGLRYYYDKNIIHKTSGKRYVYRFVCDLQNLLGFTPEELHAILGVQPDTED
# How it was run: as §1
# SPDEF = target: T9, SPDEF (Homo sapiens, UniProt O95238 1-335); conditions: protein: recombinant; tags: N-terminal GST; dsDNA, one strand shown
# T9 sequence: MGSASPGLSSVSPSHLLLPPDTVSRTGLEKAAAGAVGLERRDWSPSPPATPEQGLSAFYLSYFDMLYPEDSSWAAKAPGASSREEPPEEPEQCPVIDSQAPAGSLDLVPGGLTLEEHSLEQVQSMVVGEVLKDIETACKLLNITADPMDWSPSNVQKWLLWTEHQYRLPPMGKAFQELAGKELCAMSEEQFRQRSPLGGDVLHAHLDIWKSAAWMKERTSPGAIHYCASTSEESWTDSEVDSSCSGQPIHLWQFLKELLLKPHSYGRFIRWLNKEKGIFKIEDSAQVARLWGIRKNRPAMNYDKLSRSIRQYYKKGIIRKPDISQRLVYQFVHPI
# How it was run: as §1
# ETV7 = target: T10, ETV7 (Homo sapiens, UniProt Q9Y603 1-341); conditions: protein: recombinant; tags: N-terminal GST; dsDNA, one strand shown
# T10 sequence: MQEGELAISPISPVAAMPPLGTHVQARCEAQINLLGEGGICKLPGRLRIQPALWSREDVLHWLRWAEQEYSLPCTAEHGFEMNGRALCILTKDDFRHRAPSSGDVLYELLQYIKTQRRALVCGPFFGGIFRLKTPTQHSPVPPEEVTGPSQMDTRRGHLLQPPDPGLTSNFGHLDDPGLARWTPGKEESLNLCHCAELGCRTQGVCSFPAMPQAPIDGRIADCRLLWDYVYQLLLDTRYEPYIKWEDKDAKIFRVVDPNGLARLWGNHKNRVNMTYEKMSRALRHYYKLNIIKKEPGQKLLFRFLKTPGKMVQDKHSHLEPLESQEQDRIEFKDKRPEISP
# How it was run: as §1
# ELF5 = target: T11, ELF5 (Homo sapiens, UniProt Q9UKW6-2 1-255); conditions: protein: recombinant; tags: N-terminal GST; dsDNA, one strand shown
# T11 sequence: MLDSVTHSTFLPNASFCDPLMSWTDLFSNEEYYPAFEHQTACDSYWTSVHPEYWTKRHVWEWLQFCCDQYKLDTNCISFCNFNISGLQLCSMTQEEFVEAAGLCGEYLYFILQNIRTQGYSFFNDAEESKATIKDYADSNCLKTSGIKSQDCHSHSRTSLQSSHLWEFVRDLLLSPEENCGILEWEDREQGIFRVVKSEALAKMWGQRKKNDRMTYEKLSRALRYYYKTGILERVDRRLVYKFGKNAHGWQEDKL
# How it was run: as §1
# ETV6 = ETV6 (Homo sapiens, UniProt P41212 1-452); conditions: protein: recombinant; tags: N-terminal GST; dsDNA, one strand shown
# How it was run: as §1
# HSF1, sequence (Q00613 whole entry): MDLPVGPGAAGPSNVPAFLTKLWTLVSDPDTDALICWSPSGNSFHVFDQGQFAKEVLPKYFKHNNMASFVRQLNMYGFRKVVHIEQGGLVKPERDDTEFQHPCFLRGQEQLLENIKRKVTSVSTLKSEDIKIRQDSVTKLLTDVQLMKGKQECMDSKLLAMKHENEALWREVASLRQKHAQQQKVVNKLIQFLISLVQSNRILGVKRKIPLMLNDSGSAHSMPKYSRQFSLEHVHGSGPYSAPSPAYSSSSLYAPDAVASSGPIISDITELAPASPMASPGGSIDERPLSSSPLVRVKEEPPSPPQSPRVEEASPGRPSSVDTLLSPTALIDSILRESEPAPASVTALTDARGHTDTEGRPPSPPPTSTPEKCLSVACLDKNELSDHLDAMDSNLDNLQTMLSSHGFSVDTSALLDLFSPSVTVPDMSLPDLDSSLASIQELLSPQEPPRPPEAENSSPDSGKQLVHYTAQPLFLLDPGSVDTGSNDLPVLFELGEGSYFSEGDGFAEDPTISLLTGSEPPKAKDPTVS
# CRX, sequence (O43186 whole entry): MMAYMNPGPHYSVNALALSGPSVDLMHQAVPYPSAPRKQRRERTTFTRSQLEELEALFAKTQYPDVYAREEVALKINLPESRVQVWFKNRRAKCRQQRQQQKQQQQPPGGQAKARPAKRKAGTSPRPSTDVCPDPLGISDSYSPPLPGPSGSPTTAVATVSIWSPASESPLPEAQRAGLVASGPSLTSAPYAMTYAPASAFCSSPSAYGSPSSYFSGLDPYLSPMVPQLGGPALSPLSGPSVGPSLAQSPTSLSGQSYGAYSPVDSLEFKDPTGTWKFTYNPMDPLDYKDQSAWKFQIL
# ETV1, sequence (P50549 whole entry): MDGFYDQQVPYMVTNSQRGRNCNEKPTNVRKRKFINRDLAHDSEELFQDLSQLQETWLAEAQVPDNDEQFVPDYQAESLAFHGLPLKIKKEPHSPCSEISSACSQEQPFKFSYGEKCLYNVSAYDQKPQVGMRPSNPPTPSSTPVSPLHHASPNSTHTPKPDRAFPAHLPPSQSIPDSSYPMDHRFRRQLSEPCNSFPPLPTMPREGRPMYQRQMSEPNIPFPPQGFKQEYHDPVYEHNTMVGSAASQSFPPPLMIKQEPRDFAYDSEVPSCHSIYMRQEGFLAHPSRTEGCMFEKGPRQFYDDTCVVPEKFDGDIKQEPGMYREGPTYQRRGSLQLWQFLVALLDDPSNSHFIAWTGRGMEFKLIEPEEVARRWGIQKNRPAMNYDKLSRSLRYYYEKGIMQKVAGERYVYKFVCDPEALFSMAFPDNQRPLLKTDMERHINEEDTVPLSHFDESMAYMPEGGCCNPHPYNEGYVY
# ETV5, sequence (P41161 whole entry): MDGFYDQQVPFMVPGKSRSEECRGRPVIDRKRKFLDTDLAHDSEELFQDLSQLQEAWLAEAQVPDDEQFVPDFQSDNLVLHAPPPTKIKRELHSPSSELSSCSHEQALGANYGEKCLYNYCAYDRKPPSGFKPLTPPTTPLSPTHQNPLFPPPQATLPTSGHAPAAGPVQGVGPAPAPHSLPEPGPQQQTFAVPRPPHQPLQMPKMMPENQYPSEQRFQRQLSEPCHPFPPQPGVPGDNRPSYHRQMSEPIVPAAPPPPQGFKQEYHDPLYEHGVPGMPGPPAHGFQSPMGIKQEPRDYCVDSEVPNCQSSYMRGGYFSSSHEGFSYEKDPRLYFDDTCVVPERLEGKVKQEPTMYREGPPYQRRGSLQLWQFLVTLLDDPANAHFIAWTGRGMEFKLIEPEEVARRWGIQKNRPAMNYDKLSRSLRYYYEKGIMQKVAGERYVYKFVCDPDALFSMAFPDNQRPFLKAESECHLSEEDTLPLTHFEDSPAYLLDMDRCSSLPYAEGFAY
# ETV6, sequence (P41212 whole entry): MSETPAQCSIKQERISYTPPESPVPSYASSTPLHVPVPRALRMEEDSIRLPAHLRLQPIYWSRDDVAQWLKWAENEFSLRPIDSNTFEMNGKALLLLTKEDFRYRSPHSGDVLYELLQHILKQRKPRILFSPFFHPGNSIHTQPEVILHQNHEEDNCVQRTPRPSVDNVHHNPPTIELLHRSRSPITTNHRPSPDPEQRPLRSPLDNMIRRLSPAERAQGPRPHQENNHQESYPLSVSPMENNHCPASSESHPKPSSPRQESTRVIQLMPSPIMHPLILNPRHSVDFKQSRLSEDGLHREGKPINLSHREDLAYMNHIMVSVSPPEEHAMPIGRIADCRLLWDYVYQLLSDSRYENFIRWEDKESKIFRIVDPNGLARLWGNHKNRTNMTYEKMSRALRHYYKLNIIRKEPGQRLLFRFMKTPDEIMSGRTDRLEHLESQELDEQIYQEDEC
# ELF4, sequence (Q99607 whole entry): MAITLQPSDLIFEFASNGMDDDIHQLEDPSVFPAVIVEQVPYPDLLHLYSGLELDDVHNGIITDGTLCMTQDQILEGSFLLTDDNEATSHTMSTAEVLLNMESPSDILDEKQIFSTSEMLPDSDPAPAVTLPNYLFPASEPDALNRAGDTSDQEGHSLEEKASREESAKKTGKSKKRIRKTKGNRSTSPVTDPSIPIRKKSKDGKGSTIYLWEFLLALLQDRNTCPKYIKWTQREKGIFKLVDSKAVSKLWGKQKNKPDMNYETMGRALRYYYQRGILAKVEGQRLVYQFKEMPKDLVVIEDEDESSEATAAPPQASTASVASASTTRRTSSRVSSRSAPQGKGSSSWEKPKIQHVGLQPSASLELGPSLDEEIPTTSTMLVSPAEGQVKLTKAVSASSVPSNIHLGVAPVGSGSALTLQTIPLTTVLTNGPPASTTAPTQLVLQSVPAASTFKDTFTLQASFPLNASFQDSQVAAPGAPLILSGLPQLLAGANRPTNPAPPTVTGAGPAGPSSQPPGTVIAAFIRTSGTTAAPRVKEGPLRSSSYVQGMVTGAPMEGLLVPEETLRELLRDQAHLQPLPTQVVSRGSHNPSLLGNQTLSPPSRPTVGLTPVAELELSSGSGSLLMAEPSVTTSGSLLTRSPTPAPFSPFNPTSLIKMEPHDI
sequence,measurement,setting,value
TCGAAT,binding signal,FEV,"1.03 fold enrichment (6-mer frequency, TF over GST control)"
same,binding signal,ETV5,"1.15 fold enrichment (6-mer frequency, TF over GST control)"
same,binding signal,HSF1,"2.2 fold enrichment (6-mer frequency, TF over GST control)"
same,binding signal,SPIC,"1.03 fold enrichment (6-mer frequency, TF over GST control)"
same,binding signal,ELF4,"1.1 fold enrichment (6-mer frequency, TF over GST control)"
same,binding signal,ELK4,"1.33 fold enrichment (6-mer frequency, TF over GST control)"
same,binding signal,ETV2,"1.03 fold enrichment (6-mer frequency, TF over GST control)"
same,binding signal,ELF3,"1.11 fold enrichment (6-mer frequency, TF over GST control)"
same,binding signal,CRX,"1.38 fold enrichment (6-mer frequency, TF over GST control)"
same,binding signal,ETV1,"1 fold enrichment (6-mer frequency, TF over GST control)"
same,binding signal,ERF,"1.13 fold enrichment (6-mer frequency, TF over GST control)"
same,binding signal,ETV3L,"1.09 fold enrichment (6-mer frequency, TF over GST control)"
same,binding signal,ETS2,"1.06 fold enrichment (6-mer frequency, TF over GST control)"
same,binding signal,SPDEF,"1.09 fold enrichment (6-mer frequency, TF over GST control)"
same,binding signal,ETV7,"1.23 fold enrichment (6-mer frequency, TF over GST control)"
same,binding signal,ELF5,"1.02 fold enrichment (6-mer frequency, TF over GST control)"
same,binding signal,ETV6,"1.13 fold enrichment (6-mer frequency, TF over GST control)"
